# UGM FP inh = M. tuberculosis UGM enzyme inhibitors, primary screen, biochemical, fluorescence polarization, single point; inhibition, % at 10 µM; 320,000 tested, 0.06% active; purified UGM, fluorescence polarization probe displacement; AID 504406, 2011; in the data active = inhibition above about 10%, passing the limit was not always enough; inconclusive = no clear call, values can overlap the other calls
# Rv3671c inh = Rv3671c serine protease inhibitors, primary screen, biochemical, fluorescence polarization, M. tuberculosis H37Rv; P9WHR9; inhibition, % at 5.96 µM; 320,000 tested, 0.048% active; AID 2606, 2010; in the data active = inhibition above about 38%;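 also: extracellular domain of Rv3671c used as enzyme; 0% = enzyme with DMSO and 100% = no enzyme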
# RecA splice inh = Mtb RecA intein splicing inhibitors, primary screen, biochemical, fluorescence, HTS | Protein RecA (Mycobacterium tuberculosis (strain ATCC 25618 / H37Rv)), P9WHJ3 | cell-free RecA intein splicing | inhibition, % (no concentration beside the values) | 290,000 tested, 0.75% active; in the data active = inhibition above about 30%; inconclusive = no clear call, values can overlap the other calls;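 also: 0% = vehicle wells and 100% = reference inhibitor control wells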
# Target sequence (P9WHJ3 whole entry, looked up, canonical isoform): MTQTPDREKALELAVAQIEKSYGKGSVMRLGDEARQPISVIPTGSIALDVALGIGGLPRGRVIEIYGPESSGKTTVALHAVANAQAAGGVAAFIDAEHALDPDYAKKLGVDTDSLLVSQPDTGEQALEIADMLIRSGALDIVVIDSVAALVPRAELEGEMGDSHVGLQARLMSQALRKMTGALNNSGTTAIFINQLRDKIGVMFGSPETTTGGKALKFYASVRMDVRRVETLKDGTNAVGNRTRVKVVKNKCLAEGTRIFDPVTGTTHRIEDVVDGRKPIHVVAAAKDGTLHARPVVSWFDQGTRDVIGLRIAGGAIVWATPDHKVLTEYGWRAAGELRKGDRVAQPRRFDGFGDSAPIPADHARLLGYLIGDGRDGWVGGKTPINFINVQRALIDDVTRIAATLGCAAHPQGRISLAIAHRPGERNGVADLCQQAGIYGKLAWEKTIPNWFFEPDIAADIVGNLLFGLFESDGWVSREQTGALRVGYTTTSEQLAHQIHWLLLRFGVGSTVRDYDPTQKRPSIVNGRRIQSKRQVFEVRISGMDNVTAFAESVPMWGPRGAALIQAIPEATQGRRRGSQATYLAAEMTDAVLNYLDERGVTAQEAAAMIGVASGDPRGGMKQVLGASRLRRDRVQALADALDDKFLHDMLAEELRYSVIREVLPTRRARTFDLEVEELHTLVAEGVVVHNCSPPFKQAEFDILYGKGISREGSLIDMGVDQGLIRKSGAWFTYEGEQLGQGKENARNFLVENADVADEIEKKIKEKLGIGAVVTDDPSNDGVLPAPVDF
# TcdB GH inh = TcdB glycohydrolase inhibitors, primary screen, biochemical, single point, plate reader; Toxin B (Clostridioides difficile), P18177; inhibition, % at 9.99 µM; 350,000 tested, 0.24% active; TcdB glycohydrolase enzymatic assay; in the data active = inhibition above about 10%
# FadD28 binding = inhibitors of FadD28 bisubstrate probe binding, primary screen, biochemical, fluorescence polarization, single point; inhibition, % at 12.5 µM; 360,000 tested, 0.22% active; AID 588549, 2011; in the data active = inhibition above about 8.5%, passing the limit was not always enough; inconclusive = no clear call, values can overlap the other calls
# Mtb BioA inh = M. tuberculosis BioA enzyme inhibitors, primary screen, biochemical, plate reader, single point, HTS | 360,000 tested, 0.096% active | inhibition, % at 9.99 µM | purified M. tuberculosis BioA enzyme; in the data active = inhibition above about 40%; inconclusive = no clear call, values can overlap the other calls
# * = called active by the depositor; ? = inconclusive; nt = no result given; ! = repeats disagree. Only some compounds are listed: those with a hit (about 0.9% of all), similar ones and a draw of the others.
SMILES,UGM FP inh,Rv3671c inh,RecA splice inh,TcdB GH inh,FadD28 binding,Mtb BioA inh
Cc1cccc(NC(=O)C[C@H]2CC[C@H]3[C@@H](COc4ccc(NC(=O)C5CCC5)cc4C(=O)N3C)O2)c1,nt,nt,nt,-1,nt,-1
CCNC(=O)C[C@H]1CC[C@@H]2[C@@H](COc3ccc(NC(=O)c4cccs4)cc3C(=O)N2C)O1,nt,nt,nt,3,nt,3
Cc1nn2cc(-c3cccc(Cl)c3)cnc2c1Br,4,-4,2,10*,1,nt
N#CC(C#N)=NNc1ccc(S(=O)(=O)N2CCCC2)cc1,-1,10,30*,nt,-1,nt
CCOc1ccc(/C=N/n2nnnc2N)cc1OCC,-1,-5,5,0,0,0
Clc1ccc2nnnc(-c3ccccc3)c2c1,0,-6,56*,-2,-3,nt
COc1ccc(-c2cnc3c(c2)C(=O)N([C@@H](C)CO)C[C@H](C)[C@@H](CN(C)C(=O)NC2CCCC2)O3)cc1,nt,nt,nt,1,nt,-1
Cc1c(C#N)c(NC(=O)CCl)n(Cc2ccc(F)cc2)c1C,2,0,56*,2,-1,nt
COc1cccc(/C=N/n2c(C3CCCCC3)n[nH]c2=S)c1OC,0,1,-2,1,0,nt
COCCNC(=O)Cn1cc(C=C2C(=O)NC(=O)NC2=O)c2ccccc21,42*,2,0,1,0,-1
O=C(C[C@@H]1CC[C@H]2[C@@H](COC[C@@H](O)CN2Cc2cc(F)ccc2F)O1)NCc1ccccc1,nt,nt,nt,0,nt,0
CCCNC(=O)C[C@H]1CC[C@@H]2[C@@H](COc3ccc(NC(=O)c4ccc(Cl)cc4)cc3C(=O)N2C)O1,nt,nt,nt,13*,nt,1
CCCCn1c(-c2ccccc2C)nc2cc3[nH]c(=O)c(C(C)C)nc3cc21,1,6,10,11*,-4,4
O=C(O)c1cc(N/N=C/C(Cl)=C/c2ccccc2)ccc1Cl,1,6,8,0,19*,2
O=C(NN1C(=O)/C(=C/c2ccc(O)c(O)c2)SC1=S)c1ccccc1,-3,-111,-1,-11,43*,6
COc1cc(/C=C2\CCCc3c2nc2ccccc2c3C(=O)O)cc(Br)c1O,-3,10,-5,-19,12*,0
Cc1c(NC(=O)/C(C#N)=C/c2ccc3ccccc3c2)c(=O)n(-c2ccccc2)n1C,nt,nt,nt,-1,nt,nt
C[C@@H]1CN([C@@H](C)CO)C(=O)c2cc(C3=CCCC3)cnc2O[C@@H]1CN(C)C(=O)c1ccccn1,nt,nt,nt,nt,nt,0
N#C/C(=C(/O)CSc1ccccc1C(=O)O)c1nc2ccccc2s1,14*,0,-6,nt,2,-1
C[C@H]1CN([C@@H](C)CO)C(=O)c2c(c3ccccc3n2C)-c2ccccc2CO[C@@H]1CN(C)Cc1ccc(F)cc1,nt,nt,nt,1,nt,nt
Cc1ccc(Cc2c(C)nc3nc(SCC(=O)NCCCN4CCCCCC4)nn3c2C)cc1,1,-8,nt,-1,nt,nt
O=C1c2ccccc2C(=O)C1(O)O,1,-185,nt,nt,nt,nt
C[C@H](CO)N1C[C@H](C)[C@H](CN(C)Cc2ccc(C(=O)Nc3ccccc3N)cc2)Oc2ccc(NC(=O)Cc3ccccc3)cc2CC1=O,nt,nt,nt,0,nt,nt
N/C(Cc1cccc2ccccc12)=N\OC(=O)c1cccs1,3,-7,33*,nt,-4,1
Cc1noc(C)c1S(=O)(=O)N(C)C[C@@H]1OCCCC[C@H](C)Oc2ccc(NC(=O)CCCN(C)C)cc2C(=O)N([C@H](C)CO)C[C@@H]1C,nt,nt,nt,0,nt,-2
CCOC(=O)c1sc(=S)[nH]c1C,nt,nt,nt,12*,-5,nt
CC(=O)NC(c1cccc([N+](=O)[O-])c1)c1c(OC(C)=O)ccc2ccccc12 (stereo not given),0,-10,7,1,-4,1
O=C1COc2ccc(C(=O)COC(=O)Cc3ccccc3F)cc2N1,2,-1,nt,1,nt,nt

# Source: PubChem
